Screens as filed in PubChem BioAssay.
PPC-1+TRAIL kill – compounds killing PPC-1 cancer cells with TRAIL present, primary screen, TRAIL potentiator project, ATPLite luminescence, uHTS; PPC-1 cells + TRAIL, ATPLite viability luminescence; cell killing (% activity), % at 4 µM or 5 µM; 220,000 compounds, 0.41% hits;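 active = cell killing above 50% in the first pass at 4 µM, then a duplicate retest at 5 µM averaging 50% or more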
TRAIL sens C8 – viability loss with TRAIL in NB7+C8 cells, primary screen, TRAIL sensitizer project, cell-based, ATPlite luminescence; inhibition (viability loss, TRAIL sensitization), % at 10 µM; 360,000 compounds, 1% hits;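 active = compounds causing at least 50% loss of cell viability in the single-dose screen, relative to plate controls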
CF NFkB inh – inhibitors of PAF-induced NF-kB signaling, primary screen, cell-based, GFP fluorescence, uHTS; KKLEB NF-kB-GFP reporter, GFP fluorescence overnight; inhibition, % at 5 µM; 360,000 compounds, 0.86% hits;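 active = at least 50% inhibition at 5 µM, scaled per plate between neutral and stimulator controls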;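 also: PAF is a Pseudomonas aeruginosa culture filtrate used as stimulus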
KKLEB cytotox – cytotoxicity in KKLEB CF airway cells, primary screen, cytotoxicity control for CF NF-kB inhibitor project, cell-based, uHTS, fluorescence assay plates; KKLEB CF airway cells viability, ATPlite luminescence, overnight; active compounds read low; cells stimulated with P. aeruginosa culture filtrate; activity change (cytotoxicity), % at 5 µM; 360,000 compounds, 0.36% hits; AID 602141, 2011;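 active = corrected activity change at or below -50% at 5 µM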
Peg3 prom inh-1 – Peg3 promoter-driven luciferase inhibitors, primary screen, cell-based, HeLa, luciferase luminescence | HeLa PEG-Prom luciferase reporter, overnight | inhibition, % at 20 µM | 360,000 compounds, 1.7% hits | AID 588405, 2011;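 active = inhibition of at least 50% at 20 µM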
HIF-2a block – HIF-2a reporter inhibitors, primary screen, luminescence, 786-0 RCC cells; 786-0 RCC cells HIF-2a reporter, luciferase luminescence, overnight; inhibition, % at 18.8 µM; 360,000 compounds, 0.72% hits; AID 624352, 2012;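 active = inhibition of the luminescence signal of 40% or more relative to plate controls, in a single-dose primary screen at 18.75 µM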
Peg3 prom inh-2 – Peg3 promoter reporter inhibitors, retest, confirmation, cell-based, HeLa, luciferase reporter, single concentration; shares compounds with Peg3 prom inh-1; inhibition, % at 20 µM; HeLa PEG-Prom luciferase reporter, luminescence, overnight; 1,300 compounds, 84% hits;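 active = at 20 µM dose, 40% or more inhibition averaged across four replicates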
Of the large screens only hits and unclear results are named; the others gave an inactive call (follow-up assays come after a bar, where shown); ! = not active in a repeat. Shown are actives, neighbours in structure and some others; about 3.1% of the full set was active somewhere.

COc1ccccc1C(=O)N1CCN(C(=O)c2oc3ccc(C)cc3c2C)CC1	none (no result: PPC-1+TRAIL kill)
CCCN(CCC)S(=O)(=O)c1ccc(Cl)c([N+](=O)[O-])c1	CF NFkB inh 60, KKLEB cytotox -50, Peg3 prom inh-1 94 | Peg3 prom inh-2 inactive
Nc1ccc(C(=O)Nc2nccs2)cc1	none
Nc1cccc2c1C(=O)N(C(=O)c1ccco1)C2=O	none
CC(C)C[C@@H](CNCC(=O)[C@H](Cc1ccccc1)NC(=O)c1[nH]cnc1C(=O)N[C@H](CN)CC(C)C)NC(=O)c1nc[nH]c1C(=O)N[C@@H](CC(=O)O)C(=O)O	none (no result: PPC-1+TRAIL kill)
Nc1c(C(=O)Nc2nc3ccccc3s2)sc2nc(-c3cccs3)ccc12	TRAIL sens C8 96, Peg3 prom inh-1 95 | Peg3 prom inh-2 64
Cc1cccc(N=C2Sc3nc4c(C)c(C)ccc4cc3CN2CCN2CCOCC2)c1	Peg3 prom inh-1 55 | Peg3 prom inh-2 57
O=C1c2ccccc2C(=O)C12OC2c1ccc(Cl)cc1Cl (configuration not stated)	CF NFkB inh 96.4, KKLEB cytotox -67.6, Peg3 prom inh-1 99.1 | Peg3 prom inh-2 50.5
COc1ccccc1C(=O)O/N=C(\N)c1ccccc1Cl	none
NC(c1csc(Nc2nccc(C(F)(F)F)n2)n1)C1CCCCC1 (configuration not stated)	Peg3 prom inh-1 83 (no result: PPC-1+TRAIL kill) | Peg3 prom inh-2 94
O=C(NCC1CCCO1)C(c1ccc(F)cc1)N(C(=O)Cn1nnc(-c2ccc(F)cc2)n1)c1cccc(O)c1 (configuration not stated)	Peg3 prom inh-1 56 | Peg3 prom inh-2 51
O=[N+]([O-])c1ccc(Oc2ccc(S(=O)(=O)N3CCOCC3)cn2)cc1	none (no result: PPC-1+TRAIL kill)
CCCCC(=O)NC(c1ccc(Cl)cc1)c1ccc2cccnc2c1O (configuration not stated)	Peg3 prom inh-1 62 (no result: PPC-1+TRAIL kill) | Peg3 prom inh-2 69
COc1c(Cl)cc(Cl)cc1/C=N/NC(=O)c1nnn(-c2nonc2N)c1CN1CCC(C)CC1	none (no result: PPC-1+TRAIL kill)
CCC(C)NCCOCCOc1ccc(Cl)c2ccccc12 (configuration not stated)	Peg3 prom inh-1 102 | Peg3 prom inh-2 98
Cc1ccc(-c2cc(=O)c3ccccc3[nH]2)cc1	none
CCCCCCCCCC[N+](C)(C)CC/C=C1/c2ccccc2Sc2ccc(Cl)cc21	Peg3 prom inh-1 108, HIF-2a block 49 (no result: PPC-1+TRAIL kill) | Peg3 prom inh-2 100
C[n+]1c2cc(N)ccc2cc2ccc(N)cc21	Peg3 prom inh-1 96, HIF-2a block 41! (no result: PPC-1+TRAIL kill) | Peg3 prom inh-2 96
COc1ccc(-n2cc(-c3ccccc3)c3c(N4CCOCC4)ncnc32)cc1	CF NFkB inh 94, KKLEB cytotox -100, Peg3 prom inh-1 61 | Peg3 prom inh-2 68
Cc1ccccc1C(=O)NC1CCN(CC(=O)Nc2ccc(Br)cc2)CC1	none (no result: PPC-1+TRAIL kill)
COc1ccc(/C=C/C(=O)c2ccc(O)cc2)cc1CN1CCOCC1	none
C=CCCN([C@H](CO)Cc1ccccc1)S(=O)(=O)c1ccccc1Br	none (no result: PPC-1+TRAIL kill)
O=C(/C=C/c1ccc2ccccc2n1)N1CCN(S(=O)(=O)c2ccccc2F)CC1	Peg3 prom inh-1 50 | Peg3 prom inh-2 inactive
CC(=O)c1c(C)[nH]c(C(=O)Nc2nc(-c3ccc(Cl)cc3)cs2)c1C	none
CC(C)(C)OC(=O)NCCCCCNC(=O)c1ncn2c1c(=O)[nH]c1ccccc12	none (no result: PPC-1+TRAIL kill)
CC(C)(C)NC(=O)CN(C(=O)c1snc(C(=O)NC2CCCCC2)c1N)c1ccccc1F	none (no result: PPC-1+TRAIL kill)
O=C(C[C@H]1C[C@H](C(=O)N2CCCCC2)[C@@]2(CCc3ccccc3)c3[nH]c4cc(-c5ccco5)ccc4c3CCN2C1=O)NCCN1CCOCC1	none (no result: PPC-1+TRAIL kill)
